Source: PubChem
Only some compounds are listed: those with a hit (about 0.92% of all), similar ones and a draw of the others.
APEX1 inh: inhibitors of human APE1 endonuclease. P27695. Potency, µM (highest dose often 65.8 µM), without a hit: top-dose activity change, negative = inhibition, actives largely listed as inhibitors. 350,000 compounds, 0.35% hits. recombinant APE1, TAMRA/BHQ-2 abasic DNA cleavage fluorescence. AID 2517;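 also: plate controls were vehicle for no effect and reference inhibitor for full effect; nearly all actives have a fitted effect of over 55% in size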
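Step 1: APE1 (0.75 nM) with compound, 15 min RT. Step 2: add 50 nM fluorophore/quencher THF duplex. Step 3: three fluorescence reads 60 s apart (525/598 nm); read 3 minus read 1 = reaction progress.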
BLM inh: blocks DNA unwinding by human BLM helicase; recombinant BLM DNA unwinding, fluorescence dequenching; Potency, µM (titrated, usually from 56.1 µM), inactives show at the top dose activity change, negative = inhibition, usual class: inhibitors; 350,000 compounds, 0.2% hits; AID 2528;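 also: plate controls were vehicle for no effect and no enzyme for full effect; nearly all actives have a fitted effect of over 35% in size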
RECQ1 inh: inhibitors of human RECQ1 DNA helicase; 240,000 compounds, 0.54% hits; Potency, µM (highest dose often 57.3 µM), inactives show top-dose activity, negative = inhibition, actives largely listed as inhibitors; P46063; RECQ1 DNA unwinding, red fluorescence kinetic read;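 also: plate controls were vehicle for no effect and no enzyme for full effect; nearly all actives have a fitted effect of over 30% in size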
Target sequence (P46063 whole entry, looked up): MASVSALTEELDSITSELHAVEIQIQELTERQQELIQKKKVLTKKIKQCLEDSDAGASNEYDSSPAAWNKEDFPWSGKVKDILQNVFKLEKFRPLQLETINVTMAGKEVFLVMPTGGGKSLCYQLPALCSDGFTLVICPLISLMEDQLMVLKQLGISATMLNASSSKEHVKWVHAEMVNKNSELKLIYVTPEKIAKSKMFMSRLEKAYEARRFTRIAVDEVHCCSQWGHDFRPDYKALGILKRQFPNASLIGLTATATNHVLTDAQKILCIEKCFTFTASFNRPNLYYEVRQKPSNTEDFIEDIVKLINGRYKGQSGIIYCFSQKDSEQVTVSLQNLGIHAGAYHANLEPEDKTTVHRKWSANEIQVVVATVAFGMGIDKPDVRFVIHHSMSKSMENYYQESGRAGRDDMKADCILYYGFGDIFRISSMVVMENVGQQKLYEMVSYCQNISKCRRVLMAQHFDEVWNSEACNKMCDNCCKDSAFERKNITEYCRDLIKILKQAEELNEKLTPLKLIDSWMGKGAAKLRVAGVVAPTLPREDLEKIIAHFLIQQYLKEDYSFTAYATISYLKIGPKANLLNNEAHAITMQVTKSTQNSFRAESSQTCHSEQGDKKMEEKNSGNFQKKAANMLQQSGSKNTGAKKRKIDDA
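RECQ1T1 50 nM; forked duplex (20 bp + 30-nt ss tails) 200 nM, ATP 2 mM final; pH 8.0, 2 mM MgCl2, 2.5 ug/ml poly(dI-dC); 15 min compound preincubation; discontinuous kinetic read over 2 h at RT.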
FEN1 inh-1: blocks human flap endonuclease 1 | P39748 | Recombinant FEN1 flap cleavage, fluorescence, 15 min | Potency, µM (series often up to 114 µM), without a hit: at the top dose activity change, negative = inhibition, hits mostly inhibitors | 390,000 compounds, 0.35% hits | AID 588795; also: % is scaled to controls: 0 for no effect and ±100 for the full control effect; nearly all actives have a fitted effect of over 65% in size
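Reaction started by adding substrate (50 nM final) to 10 nM enzyme after 15 min room-temperature compound preincubation. Reads at 0 and 15 min, with data normalized and fitted to a four-parameter Hill equation.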
TDP1 block: inhibitors of human tyrosyl-DNA phosphodiesterase TDP1; Q9NUW8; recombinant TDP1, AlphaScreen DNA substrate cleavage; Potency, µM (highest dose often 130 µM), inactives show at the top dose activity change, negative = inhibition, usual class: inhibitors; 350,000 compounds, 0.28% hits; also: % is scaled to controls: 0 for no effect and ±100 for the full control effect; nearly all actives have a fitted effect of over 40% in size
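E. coli-derived human Tdp1, 1 nM final. Cpd preinc 15 min RT; substrate 15 nM final, 5 min RT; AS bead mix 10 ug/ml final, 10 min RT. Signal loss = tyrosine-FITC cleavage. No-enzyme wells = max signal.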
FEN1 inh-2: FEN1 inhibition, cherry-pick retest; shares compounds with FEN1 inh-1; 880 compounds, 79% hits; FEN1 flap cleavage, TAMRA/BHQ2 fluorogenic DNA substrate; Potency, µM, usual class: inhibitors; also: nearly all actives have a fitted effect of over 60% in size
An asterisk follows results filed as active; [ ] = dose if it differs, or a comment. Calls follow the shape of the dose curve; as a rule, active = well fitted curve in the direction sought with a large enough effect; inconclusive = small, poorly fitted or top-dose-only effect, or another doubt; inactive = no such curve, though single readings can be large; an effect the other way counts as inactive or inconclusive. Potency is read from the fitted curve at half-maximal effect.

How did Cc1ccc(C(=O)[C@@H]2[C@H]3C4COC(O4)C(=O)[C@@H]3[C@H]3C=Cc4ccccc4N32)cc1 (some centres not stated) do in these assays?
APEX1 inh: -7%; BLM inh: -12%; RECQ1 inh: -8%; TDP1 block: 17%

How did O=c1[nH]c(=O)n(Cc2ccccc2)c2nc(-c3ccco3)cc(C(F)(F)F)c12 do in these assays?
APEX1 inh: -6%; BLM inh: 0%; RECQ1 inh: -15%; FEN1 inh-1: -10%; TDP1 block: 3%

Results for COc1ccc2cc(CNCCOCCOCCNCc3ccc4cc(OC)ccc4c3)ccc2c1 ?
FEN1 inh-1: 40µM*; FEN1 inh-2: 38*

Results for Cc1ccc(NC(=O)c2cc3c(=O)n(Cc4cccnc4)ccc3nc2C)cc1F ?
BLM inh: 0%; FEN1 inh-1: -7%; TDP1 block: 3%

What do the screens show for `CC(C)(C)c1ccc(C(=O)Nc2ccc(C(=O)OCc3cc(=O)n4ccsc4n3)cc2)cc1`?
BLM inh: -4%; FEN1 inh-1: -2%; TDP1 block: -6%

What do the screens show for `c1nc(NCCN2CCOCC2)c2cc(-c3ccc4c(c3)OCO4)ccc2n1`?
APEX1 inh: inconclusive; BLM inh: -4%; RECQ1 inh: inactive; TDP1 block: 9%[56.1 µM]

Results for COc1cc2nc(NCCCN3CCN(C)CC3)n3nc(-c4ccccc4)nc3c2cc1OC ?
APEX1 inh: 10%; BLM inh: -4%; RECQ1 inh: 5%; FEN1 inh-1: 20µM*; FEN1 inh-2: 12*

Results for C/C(=N\NC(=O)c1ccc(OC2OCCOC2Oc2ccc(C(=O)N/N=C(\C)c3ccncc3)cc2)cc1)c1ccncc1 (configuration not stated) ?
APEX1 inh: 2%; BLM inh: -14%; RECQ1 inh: -4%; FEN1 inh-1: -33%; TDP1 block: -1%; FEN1 inh-2: 67*

Results for CN1CCCC1CCNc1ncnc2ccc(-c3ccc4c(c3)OCO4)cc12 (configuration not stated) ?
FEN1 inh-2: 48*

How did CC(=O)Nc1sc2c(c1-c1nc3ccccc3s1)CN(C(C)C)CC2 do in these assays?
APEX1 inh: 12µM*; FEN1 inh-1: 6.3µM*; TDP1 block: 1%; FEN1 inh-2: 11*

How did CN1C=C/C(=C\c2cc[n+](C)c3ccccc23)c2ccccc21 do in these assays?
APEX1 inh: 3%; BLM inh: inconclusive; RECQ1 inh: -7%; FEN1 inh-1: 28µM*; TDP1 block: 7%; FEN1 inh-2: 8.5*

Results for CCOC(=O)c1sc(NC(=O)C2CC2)nc1C ?
APEX1 inh: 11%; BLM inh: 2%; RECQ1 inh: -9%; FEN1 inh-1: 37%; TDP1 block: 3%

How did O=C(O)CCCNc1cc(N2CCN(C3CCCCC3)CC2)c2noc3c2c1C(=O)c1ccccc1-3 do in these assays?
BLM inh: -22%; FEN1 inh-1: inconclusive; TDP1 block: -6%; FEN1 inh-2: inconclusive

How did N#Cc1cccc(-c2ccc3ncnc(NCc4ccccc4)c3c2)c1 do in these assays?
APEX1 inh: -1%; BLM inh: -23%; RECQ1 inh: inconclusive

Results for CCn1cc(C(=O)O)c(=O)c2cc(F)c(N3CCN(C(=S)Nc4ccc(OC)cc4)CC3)cc21 ?
APEX1 inh: -1%; BLM inh: -5%; RECQ1 inh: 4%; FEN1 inh-1: -22%

Results for NCCCNc1ncnc2ccc(-c3ccc4c(c3)OCO4)cc12 ?
FEN1 inh-2: 38*

What do the screens show for `COc1ccccc1Nc1nc(-c2sc(N)nc2C)cs1`?
APEX1 inh: 21%; BLM inh: -5%; FEN1 inh-1: 12%
